aDG glyco up: activators of alpha-DG glycosylation, primary screen, uHTS, Pro5-aDG cells, AlphaScreen; alpha-DG glycosylation AlphaScreen (IIH6); 0% Pro5, 100% B10-LARGE cell signal; activation, % at 10 µM; 360,000 tested, 0.22% active;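 active = activation of at least 8% versus controls, or a plate z-score of at least 8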;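 also: Pro5 are CHO cells carrying HIG-tagged alpha-DG that lacks glycosylation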
Cardio protect: cardioprotection against H2O2-induced cell death, primary screen, uHTS, H9c2 cells, ATPLite luminescence | H9c2 cardiomyocytes, H2O2 injury protection, 2 h | protection from H2O2 cell death, % at 20 µM | 360,000 tested, 0.63% active | AID 588492, 2011;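 active = compounds giving at least 50% protection of heart cells from peroxide-induced death in the single-dose screen, raw or plate-pattern-corrected value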;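 also: 0% = DMSO wells with peroxide and 100% = DMSO wells without peroxide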
CR mimetic SO: reduction of superoxide in aged yeast, primary screen, HTS; AID 2690, 2010; 330,000 tested, 0.18% active; S. cerevisiae aged cells, superoxide DHE fluorescence; active compounds read low; superoxide response (% of plate mean), % at 10 µM;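 active = superoxide response under a set limit, about three screen SD below normal, cut at about 65% in these data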;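 also: yeast aged for seven days with compound at 30 °C before DHE staining; 100% = average MFI of all compound-treated wells on the plate with controls excluded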
MPTP inh: mitochondrial permeability transition pore inhibitors, primary screen, biochemical, isolated mouse mitochondria, absorbance; Ca2+ swelling absorbance, 30 min; inhibition, % at 10 µM; 360,000 tested, 1.4% active; AID 602449, 2012;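 active = inhibition of 50% or more, scaled per plate between neutral and stimulator controls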;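 also: 0% = DMSO wells given calcium and 100% = 1 mM EGTA wells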
FAS TE block: FAS thioesterase domain inhibitors, primary screen, biochemical, fluorescence intensity, uHTS; inhibition, % at 15 µM; Fatty acid synthase (Homo sapiens), P49327; recombinant FAS-TE, OMFH fluorogenic substrate, fluorescence endpoint; 360,000 tested, 0.67% active; AID 602261, 2012;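 active = compounds whose normalised, plate-corrected inhibition of enzyme fluorescence in the single-dose primary screen is 50% or more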;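 also: 0% = DMSO with enzyme and 100% = substrate without enzyme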
SUMO Mot1 rescue: yeast Mot1-301 growth rescue at high temperature, primary screen, SUMOylation pathway inhibitor project, S. cerevisiae, ATP luminescence, 38.5C | growth rescue, % at 18.8 µM | 320,000 tested, 1% active | AID 2716, 2010 | S. cerevisiae Mot1-301 growth rescue; percent above DMSO median, 100 means doubled;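 active = every valid replicate shows activation above 250% relative to neutral control wells; inactive = the rest, any valid replicate at or below 250%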;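 also: OY570 slx delta 5 strain wells were the positive control but not used for scaling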
Rh123 counter: fluorescence retest of MPTP screen hits in isolated mitochondria, single concentration. shares compounds with MPTP inh. membrane potential, Rhodamine 123 fluorescence. inhibition, % at 10 µM. 5,000 tested, 78% active. AID 624504, 2012; in the data active = inhibition above about 22%;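 also: 0% = DMSO vehicle and 100% = positive control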
MPTP abs DR: mitochondrial permeability transition pore inhibitors, dose response, biochemical, absorbance, uHTS hits | shares compounds with MPTP inh | isolated mitochondria swelling | IC50, µM | 780 tested, 58% active | AID 651561, 2012; in the data active = IC50 below about 20 µM
MPTP cs DR: fluorescent counter-screen in isolated mitochondria, dose response, counter-screen for MPTP inhibitor project, biochemical, fluorescence, uHTS hits. shares compounds with MPTP inh. isolated mitochondria counterscreen, fluorescence read-out. IC50, µM. 780 tested, 49% active. AID 651564, 2012; in the data active = IC50 below about 80 µM
* marks the source's active call; other numbers are inactive results; i = inactive; / = no result shown. Hits are enriched below; roughly 3.8% of the tested compounds scored in any of these assays.

SMILES	aDG glyco up	Cardio protect	CR mimetic SO	MPTP inh	FAS TE block	SUMO Mot1 rescue	Rh123 counter	others
CCNC(=O)C1(C)CCCN1Cc1ccccc1Cl (stereo not given)	0	2	/	2	-6	/	/
Cc1ccc(S(=O)(=O)OCC(=O)Nc2ccc(C(=O)O)c(O)c2)cc1	0	-2	/	-2	-6	/	/
CC1CCN(C(=O)N2c3ccccc3Sc3ccccc32)CC1	0	-28	94	65*	22	-2	34*
O=C(N/N=C/c1cc([N+](=O)[O-])ccc1O)c1cc(-c2ccccc2)nc2ccccc12	0	17	87	98*	36	329	50*
Cn1nc(C(C)(C)C)c(NC(=O)c2cccs2)c1C(C)(C)C	0	-5	98	0	-6	7	/
Cc1nc2ccccc2cc1OCc1ccccc1	3	-12	94	92*	10	-10	100*
CCOc1cc(/C=C2\N=C(SCC)SC2=O)cc([N+](=O)[O-])c1OC(C)=O	0	-15	110	104*	2	224	37*
O=C(O)[C@H]1CCCC[C@H]1C(=O)Nc1ccc(S(=O)(=O)N2CCCCC2)cc1	0	1	102	-1	-2	8	/
O=C(Nc1ccc(Cl)cc1)C1C2CCC3C(CCC21)C3(Cl)Cl (stereo not given)	0	-8	/	5	2	/	/
O=C(CCN1C(=O)/C(=C/c2ccc(Cl)cc2)SC1=S)NCCCn1ccnc1	0	-13	100	60*	-6	-1	72*
Cc1nc2ccccc2n1Cc1ccccc1Br	2	-13	98	73*	-4	-21	81*
CCN1CCN(c2ccc(S(=O)(=O)N3CCCCC3)cc2NC(=O)/C=C/c2ccc(F)cc2)CC1	3	-2	84	78*	7	-4	-18	MPTP abs DR=i
O=C(Nc1cccc([N+](=O)[O-])c1)c1ccncc1	0	1	77	-2	-6	-11	/
O=C(Nc1cc(-c2ccccc2)nn1C1CCCCC1)c1ccc(Cl)cc1	1	-9	108	64*	29	-4	97*
Cc1ccc(Cl)cc1NC(=O)c1cc2ccccc2cc1O	0	-22	107	99*	14	-8	74*
O=C(Nc1ccc(Cl)cc1)NC1CCCC1Cc1ccco1 (stereo not given)	1	-13	95	103*	9	5	88*
CC(C)OC(=O)c1ccc(NC(=O)CSc2nc3ncccc3[nH]2)cc1	1	-15	102	71*	-8	-1	47*
COc1ccc(COCC(O)CN2CCC(CN3C(=O)c4cccc5cccc(c45)C3=O)CC2)cc1OC (stereo not given)	2	-12	97	90*	-6	27	18	MPTP abs DR=6.3*;MPTP cs DR=46*
Cn1nc(C(C)(C)C)cc1C(=O)NN1CCOCC1	3	5	101	0	-7	31	/
Cc1ccc(-c2nn3c(C)nnc3c3ccccc23)cc1S(=O)(=O)NCCN1CCOCC1	0	-1	104	1	-3	-6	/
CC(C)NC(=S)NC(=O)/C=C/c1ccc(F)cc1	1	-6	82	0	-2	11	/
Cc1cc(C(=O)NC2CCCc3c2cnn3-c2ccc(C)c(C)c2)n(C)n1 (stereo not given)	2	-18	118	93*	-1	12	87*
CCN1CCN(S(=O)(=O)c2ccc(Cl)c(C(=O)N(C)Cc3ccc(Cl)cc3Cl)c2)CC1	0	-2	93	0	10	-10	/

Compound activity (PubChem)
